# Assay outcomes (PubChem)
# RAD52 inh – RAD52 (human) annealing inhibition | P43351 | recombinant RAD52 DNA annealing, FRET fluorescence | inhibition, % at 18.7 µM | 0.46% of 360,000 active;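 active = every replicate showing at least 50% inhibition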
# Ecoli rRNA inh – selective bacterial rRNA inhibition in E. coli. E. coli WT GFP vs humanized-ribosome RFP mutants, fluorescence, 24 h; stronger effect = lower value; DMSO median 0, no signal -100. GFP signal change (wild-type ribosome), % (no concentration beside the values). 1.6% of 350,000 active. AID 720706;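 active = significant combined selectivity score with lowered wild-type GFP, culture density cut under 30%, mutant RFP and density less affected; inactive = any of these conditions unmet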
# NSD2 HMT inh – inhibitors of human histone methyltransferase NSD2. O96028. NSD2 peptide methylation, AlphaScreen, 120 min. inhibition, % at 12.5 µM. 0.54% of 310,000 active. AID 743445; in the data active = inhibition above about 50%
# MLL AF4-AF9 inh – blocks AF4 peptide binding to human AF9; P42568; 0.47% of 350,000 active; AlphaScreen, biotin-AF4 peptide binding to FLAG-AF9; inhibition, % at 10 µM;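 active = every replicate reaching a set inhibition limit, whatever the replicate mean, cut at about 25% in these data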;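 note: 0% = plate neutral control median and 100% = total signal loss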
# Target sequence (P42568 whole entry, looked up): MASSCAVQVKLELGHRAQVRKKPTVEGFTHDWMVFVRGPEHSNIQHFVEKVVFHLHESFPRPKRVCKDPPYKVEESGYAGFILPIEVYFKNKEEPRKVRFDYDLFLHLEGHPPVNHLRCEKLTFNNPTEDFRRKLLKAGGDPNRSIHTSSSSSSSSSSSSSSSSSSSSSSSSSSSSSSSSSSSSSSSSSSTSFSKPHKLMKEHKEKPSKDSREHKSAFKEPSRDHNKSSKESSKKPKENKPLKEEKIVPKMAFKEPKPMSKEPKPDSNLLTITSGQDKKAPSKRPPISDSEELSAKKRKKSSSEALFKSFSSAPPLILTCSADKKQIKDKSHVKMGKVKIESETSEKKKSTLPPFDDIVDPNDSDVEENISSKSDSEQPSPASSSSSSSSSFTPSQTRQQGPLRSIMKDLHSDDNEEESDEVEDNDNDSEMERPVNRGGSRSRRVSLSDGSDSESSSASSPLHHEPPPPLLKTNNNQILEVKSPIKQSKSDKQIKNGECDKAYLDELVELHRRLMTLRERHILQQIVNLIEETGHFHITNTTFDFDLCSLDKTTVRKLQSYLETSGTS
# Casp6 inh – blocks human caspase-6 cleavage activity. purified caspase-6, Z-VEID-R110 cleavage fluorescence. P55212. 0.53% of 350,000 active. inhibition, % at 12.5 µM;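 active = mean inhibition across replicates at least about 35%, with every replicate also reaching that limit, limit read from the data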;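 note: 0% = median of neutral control wells and 100% = no fluorescence left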
# Active calls of the source: *; . = no result given; + = active, no number. Compounds with a hit are over-represented: about 2.5% of the library has one in this group of screens.
SMILES,RAD52 inh,Ecoli rRNA inh,NSD2 HMT inh,MLL AF4-AF9 inh,Casp6 inh
Cc1noc(C)c1S(=O)(=O)N(C)C[C@H]1OCCCC[C@H](C)Oc2ccc(NC(=O)c3ccccc3)cc2C(=O)N([C@H](C)CO)C[C@@H]1C,-34,-2,.,-2,-4
COc1cccc(C(=O)Nc2nnc(-c3cccs3)o2)c1,-20,-58,.,45*,-2
C[C@H](CO)N1C[C@H](C)[C@H](CN(C)Cc2ccccc2)OCCCC[C@H](C)Oc2ccc(NC(=O)Nc3ccc(C(F)(F)F)cc3)cc2C1=O,11,.,.,0,-2
CC(NC(=S)NC1CCCCC1)c1ccc(C(C)(C)C)cc1 (centres undefined),5,13,5,1,42*
COc1cccc([C@@H]2CC=C(C(=O)O)[C@H](c3ccc(Cl)cc3)N2S(=O)(=O)c2ccc(C)cc2)c1,-16,-2,.,-2,3
COc1cccc(OC)c1C(=O)NC(=S)Nc1ccc2oc(-c3ccncc3)nc2c1,-4,-14*,28,1,-1
C[C@@H]1CN([C@@H](C)CO)C(=O)c2cc(NC(=O)Nc3ccccc3)ccc2O[C@@H](C)CCCCO[C@@H]1CN(C)C(=O)Nc1ccccc1,.,-2,.,.,.
CC(=O)NCc1ccc(C(=O)COC(=O)c2ccc(C#N)cc2)o1,.,.,4,.,.
COc1cc(O)c(C(CC(=O)N2CCN(c3ccccc3)CC2)c2ccc(N(C)C)cc2)c(OC)c1 (centres undefined),14,9,.,28*,1
Cc1cc(=O)oc2c3c(cc(OCC(=O)N[C@@H](C)C(=O)O)c12)OC(C)(C)CC3,2,2,-2,-3,1
Cc1ccc(N2CCN(/N=C/c3c(C)nn(-c4ccccc4)c3Cl)CC2)cc1,-7,11,1,-1,45*
COCC(C)n1c(SCc2cc(=O)n3cc(C)ccc3n2)nc2ccccc2c1=O (centres undefined),-11,-27*,-2,-2,.
O=C(NNC(=O)c1cccs1)c1ccncc1,7,10,0,-3,-2
Cc1cnc(NC(=O)Cc2ccc(Br)cc2)s1,-5,10,2,1,-2
COC(=O)[C@]1(C)CCC[C@@]2(C)C3CC[C@@]4(C)C[C@]3(CCC21)CC(=O)N4 (some centres undefined),-2,-28*,.,.,.
C[C@@H]1CN([C@@H](C)CO)C(=O)c2cc(NC(=O)c3ccccc3)ccc2O[C@@H](C)CCCCO[C@H]1CN(C)Cc1ccc(C(=O)O)cc1,-11,3,.,-2,-1
CO[C@@H](CN(C)C(=O)Nc1ccc(Cl)cc1)[C@@H](C)CN(Cc1ccccc1Cl)[C@@H](C)CO,7,-6,.,1,1
C[C@H](CO)N1C[C@H](C)[C@@H](CN(C)C(=O)C2CCC2)Oc2cc(-c3ccc(F)cc3)ccc2S1(=O)=O,.,-1,.,.,.
O=C(O)/C=C/c1ccc(OCc2cccc(F)c2)cc1,-4,-22*,9,-1,2
O=C(CCC(=O)N1CCN(c2cccc(Cl)c2)CC1)N1CCN(c2ccccc2)CC1,-17,-23,4,0,-2
N#CC1(NC(=O)CSc2nc3ccc([N+](=O)[O-])cc3s2)CCCCC1,1,-17*,2,2,1
C[C@H]1CCCCO[C@@H](CN(C)C(=O)C2CCCCC2)[C@@H](C)CN([C@@H](C)CO)C(=O)c2cc(NC(=O)Cc3ccccc3)ccc2O1,11,-2,.,-2,3
c1ccc(CCNc2ccc3ncc(-c4cccc5ccccc45)n3n2)nc1,-4,-47,-1,9,57*
O=C(/C=C/c1ccco1)c1cccnc1,-45,4,28,-1,65*
Cn1ncc(Br)c1C(=O)NC12CC3CC(CC(C3)C1)C2,-5,-30*,-5,-2,-4
SMILES,RAD52 inh,Ecoli rRNA inh,NSD2 HMT inh,MLL AF4-AF9 inh,Casp6 inh
O=C(Nc1ccc(C(=O)Oc2ccccc2)c(O)c1)c1ccccc1,-22,-16,0,1,-6
COc1ccccc1CN1C[C@@H]2N[C@H](C1)C2c1ccc(-c2ccccc2)cc1 (some centres undefined),27,-59,.,15,-3
Cc1cccc(Nc2nc(-c3ccc(F)cc3)cs2)n1,-16,-18*,0,-2,-1
CC(=O)N1CC(c2ccccc2)C(c2ccc(Cl)cc2)=N1 (centres undefined),-2,-4,-1,12,2
CC1(C)Cc2c(sc3ncnc(NNC(=S)NCc4ccccc4)c23)CO1,0,-34*,0,-2,3
O=C(O)c1csc(N/N=C/c2ccc(Br)cc2)n1,-27,-28*,2,0,17
Cc1noc(NS(=O)(=O)c2ccc(NC(=O)c3ccc(OC(C)C)cc3)cc2)c1C,-1,-31*,-12,-2,1
COc1ccc(NC(=O)Nc2ccc3c(c2)CC(=O)N([C@H](C)CO)C[C@H](C)[C@H](CN(C)S(=O)(=O)c2ccc(C)cc2)O3)cc1,.,-1,.,.,.
C[C@@H]1CCCCO[C@H](CN(C)CC2CC2)[C@H](C)CN([C@@H](C)CO)C(=O)c2cc(NC(=O)Nc3ccc4c(c3)OCO4)ccc2O1,55*,-1,.,34*,-1
Cc1ccc(S(=O)(=O)N[C@@H]2C=C[C@@H](CC(=O)NC3CCCCC3)O[C@H]2CO)cc1,1,2,.,0,2
O=C(NC1CCCCCCC1)c1ccc(CNc2c(N3CCOCC3)c(=O)c2=O)cc1,-9,6,.,40*,2
COc1cc(C2CC(=O)Oc3c(C(CCN4CCCC(C)C4)c4ccc(N(C)C)cc4)c(OC)cc(OC)c32)cc(OC)c1OC (centres undefined),5,1,.,39*,5
COc1ccc(N(C(=O)Nc2ccc(Cl)cc2)C2=NCCC2)cc1,-7,-36*,1,2,0
C[C@@H]1CN(C)C(=O)c2cccc(N)c2O[C@@H]1CN(C)C,.,2,.,.,.
Nc1ccccc1N=Cc1ccc(-c2cccc(Cl)c2)o1,-54,-26*,-7,1,2
O=C(C1CCOCC1)N1C[C@@H]2N[C@H](C1)C2c1ccc(/C=C/c2ccccc2)cc1 (some centres undefined),.,-5,.,.,.
C[C@@H]1CCCCO[C@@H](CN(C)Cc2ccc(Cl)c(Cl)c2)[C@@H](C)CN([C@H](C)CO)C(=O)c2cc(N(C)C)ccc2O1,-5,-5,.,48*,0
CN(CCOCCOc1ccc(Cl)cc1Br)Cc1ccccc1,3,-37*,8,2,-2
NC(=O)c1cc(C(=O)c2ccc(Cl)cc2)c[nH]1,-2,-23*,4,0,1
CC1(C)COC(/C=C/c2cccc([N+](=O)[O-])c2)=N1,-14,9,-4,0,46*
N#Cc1cccc(-c2ccc(C3[C@H]4CNC[C@@H]3N4Cc3cc(-c4ccccc4)on3)cc2)c1 (some centres undefined),63*,-59,.,-6,-4
COc1cccc(CNC(=S)Nc2cc(C)ccc2C)c1,-9,-26*,6,0,3
COC(=O)c1ccc(COc2cc([N+](=O)[O-])cc3cccnc23)o1,-9,14,18,-4,38*
C[C@H]1CN(C)C(=O)Cc2cc(NS(C)(=O)=O)ccc2O[C@H]1CN(C)S(C)(=O)=O,.,3,.,.,.
